Hit rate of the full screen: of about 5,500 compounds, about 2,000 (36%) were called active. About 18% were inconclusive and are not listed. Cut-off read from the data, not from the text of the source: active = normalized growth mostly below about 0.91 (no sharp cut-off); inconclusive = no clear call, values can overlap the other calls; inactive = mostly above about 0.92. This is one part of the list.
Assay: chemical genetic growth profiling, strain panel (AID 1159580);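 note: tested at 20 µM; growth read once vehicle control cultures reached saturation at 30 °C; 1 = growth at the plate median or of vehicle wells; lower values mean less growth of the strain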
Details: growth OD

Measured: normalized growth

C=C[C@@]1(C)CC(=O)[C@@]2(O)[C@](C)(O1)[C@@H](OC(C)=O)[C@@H](O)C1C(C)(C)CC[C@H](O)[C@@]12C (some centres not stated)
inactive: S. cerevisiae deletion strains, locus YJR075W, strain HOC1, stronger effect = lower value 0.997 | S. cerevisiae deletion strains, locus YKL009W, strain mrt4, stronger effect = lower value 0.964 | S. cerevisiae deletion strains, locus YKL068W, stronger effect = lower value 0.992 | S. cerevisiae deletion strains, locus YKL085W, strain MDH1 (second series), stronger effect = lower value 0.966 | S. cerevisiae deletion strains, locus YKL085W, strain MDH1, stronger effect = lower value 0.966 | S. cerevisiae deletion strains, locus YKL160W, strain elf1, stronger effect = lower value 0.963 | S. cerevisiae deletion strains, locus YKL190W, strain CNB1, stronger effect = lower value 0.99 | S. cerevisiae deletion strains, locus YKR001C, strain vps1, stronger effect = lower value 0.984 | S. cerevisiae deletion strains, locus YKR026C, strain gcn3, stronger effect = lower value 0.997 | S. cerevisiae deletion strains, locus YKR091W, strain srl3, stronger effect = lower value 0.971 | S. cerevisiae deletion strains, locus YLL001W, strain dnm1, stronger effect = lower value 1.02 | S. cerevisiae deletion strains, locus YLL026W, stronger effect = lower value 0.964 | S. cerevisiae deletion strains, locus YLL041C, strain sdh2, stronger effect = lower value 0.969 | S. cerevisiae deletion strains, locus YLR027C, strain aat2, stronger effect = lower value 0.98 | S. cerevisiae deletion strains, locus YLR039C, strain RIC1, stronger effect = lower value 0.939 | S. cerevisiae deletion strains, locus YLR058C, strain SHM2, stronger effect = lower value 0.982 | S. cerevisiae deletion strains, locus YLR102C, strain apc9, stronger effect = lower value 0.974 | S. cerevisiae deletion strains, locus YLR113W, strain HOG1, stronger effect = lower value 0.955 | S. cerevisiae deletion strains, locus YLR221C, strain rsa3, stronger effect = lower value 1.03 | S. cerevisiae deletion strains, locus YLR258W, strain gsy2, stronger effect = lower value 0.965 | S. cerevisiae deletion strains, locus YLR262C, strain YPT6 (second series), stronger effect = lower value 0.968 | S. cerevisiae deletion strains, locus YLR262C, strain YPT6, stronger effect = lower value 0.894 | S. cerevisiae deletion strains, locus YLR268W, strain sec22, stronger effect = lower value 1.07 | S. cerevisiae deletion strains, locus YLR320W, strain mms22, stronger effect = lower value 1.01 | S. cerevisiae deletion strains, locus YLR330W, strain CHS5, stronger effect = lower value 0.989 | S. cerevisiae deletion strains, locus YLR342W, strain FKS1 (second series), stronger effect = lower value 0.987 | S. cerevisiae deletion strains, locus YLR342W, strain FKS1, stronger effect = lower value 0.991 | S. cerevisiae deletion strains, locus YLR357W, strain rsc2, stronger effect = lower value 0.987 | S. cerevisiae deletion strains, locus YLR370C, strain arc18, stronger effect = lower value 0.978 | S. cerevisiae deletion strains, locus YLR371W, strain rom2, stronger effect = lower value 0.968 | S. cerevisiae deletion strains, locus YLR384C, strain iki3, stronger effect = lower value 0.993 | S. cerevisiae deletion strains, locus YLR418C, strain cdc73, stronger effect = lower value 0.99 | S. cerevisiae deletion strains, locus YML016C, strain PPZ1, stronger effect = lower value 0.991 | S. cerevisiae deletion strains, locus YML032C, strain rad52, stronger effect = lower value 1.01 | S. cerevisiae deletion strains, locus YML120C, strain ndi1, stronger effect = lower value 0.989 | S. cerevisiae deletion strains, locus YML124C, strain tub3, stronger effect = lower value 0.983 | S. cerevisiae deletion strains, locus YMR058W, strain fet3, stronger effect = lower value 0.982 | S. cerevisiae deletion strains, locus YMR078C, strain ctf18, stronger effect = lower value 0.985 | S. cerevisiae deletion strains, locus YMR125W, strain sto1, stronger effect = lower value 0.974 | S. cerevisiae deletion strains, locus YMR129W, stronger effect = lower value 0.965 | S. cerevisiae deletion strains, locus YMR205C, strain PFK2, stronger effect = lower value 0.998 | S. cerevisiae deletion strains, locus YMR223W, strain ubp8, stronger effect = lower value 0.98 | S. cerevisiae deletion strains, locus YMR231W, strain pep5, stronger effect = lower value 0.992 | S. cerevisiae deletion strains, locus YMR263W, strain SAP30, stronger effect = lower value 0.992 | S. cerevisiae deletion strains, locus YMR307W, strain GAS1, stronger effect = lower value 1 | S. cerevisiae deletion strains, locus YNL067W, strain RPL9B, stronger effect = lower value 1.01 | S. cerevisiae deletion strains, locus YNL071W, strain lat1, stronger effect = lower value 0.988 | S. cerevisiae deletion strains, locus YNL128W, strain TEP1, stronger effect = lower value 0.965 | S. cerevisiae deletion strains, locus YNL153C, strain GIM3, stronger effect = lower value 1.01 | S. cerevisiae deletion strains, locus YNL183C, strain NPR1, stronger effect = lower value 0.933 | S. cerevisiae deletion strains, locus YNL209W, strain ssb2, stronger effect = lower value 0.992 | S. cerevisiae deletion strains, locus YNL233W, strain BNI4, stronger effect = lower value 1.01 | S. cerevisiae deletion strains, locus YNL248C, strain rpa49, stronger effect = lower value 0.919 | S. cerevisiae deletion strains, locus YNL250W, strain rad50, stronger effect = lower value 0.972 | S. cerevisiae deletion strains, locus YNL271C, strain bni1, stronger effect = lower value 0.987 | S. cerevisiae deletion strains, locus YNL298W, strain CLA4, stronger effect = lower value 0.959 | S. cerevisiae deletion strains, locus YNL307C, strain MCK1, stronger effect = lower value 0.996 | S. cerevisiae deletion strains, locus YNL322C, strain KRE1 (second series), stronger effect = lower value 0.939 | S. cerevisiae deletion strains, locus YNL322C, strain KRE1, stronger effect = lower value 0.994 | S. cerevisiae deletion strains, locus YNR049C, strain mso1, stronger effect = lower value 0.959 | S. cerevisiae deletion strains, locus YNR052C, strain pop2, stronger effect = lower value 0.984 | S. cerevisiae deletion strains, locus YOL006C, strain TOP1, stronger effect = lower value 0.997 | S. cerevisiae deletion strains, locus YOL012C, strain htz1 1.15 | S. cerevisiae deletion strains, locus YOL147C, strain pex11, stronger effect = lower value 0.999 | S. cerevisiae deletion strains, locus YOR001W, strain rrp6, stronger effect = lower value 1.03 | S. cerevisiae deletion strains, locus YOR061W, strain CKA2, stronger effect = lower value 0.972 | S. cerevisiae deletion strains, locus YOR069W, strain VPS5, stronger effect = lower value 0.993 | S. cerevisiae deletion strains, locus YOR070C, strain gyp1, stronger effect = lower value 0.986 | S. cerevisiae deletion strains, locus YOR080W, strain dia2, stronger effect = lower value 0.973 | S. cerevisiae deletion strains, locus YOR083W, strain WHI5, stronger effect = lower value 0.92 | S. cerevisiae deletion strains, locus YOR106W, strain vam3, stronger effect = lower value 0.919 | S. cerevisiae deletion strains, locus YOR136W, strain idh2, stronger effect = lower value 0.978 | S. cerevisiae deletion strains, locus YOR144C, strain elg1, stronger effect = lower value 0.991 | S. cerevisiae deletion strains, locus YOR184W, strain ser1, stronger effect = lower value 0.978 | S. cerevisiae deletion strains, locus YOR231W, strain MKK1, stronger effect = lower value 0.966 | S. cerevisiae deletion strains, locus YOR265W, strain rbl2, stronger effect = lower value 0.988 | S. cerevisiae deletion strains, locus YOR270C, strain vph1, stronger effect = lower value 0.94 | S. cerevisiae deletion strains, locus YOR290C, strain snf2, stronger effect = lower value 0.955 | S. cerevisiae deletion strains, locus YOR316C, strain cot1, stronger effect = lower value 0.984 | S. cerevisiae deletion strains, locus YPL051W, strain arl3, stronger effect = lower value 0.97 | S. cerevisiae deletion strains, locus YPL055C, strain LGE1, stronger effect = lower value 0.998 | S. cerevisiae deletion strains, locus YPL078C, strain atp4, stronger effect = lower value 0.955 | S. cerevisiae deletion strains, locus YPL106C, strain sse1, stronger effect = lower value 0.955 | S. cerevisiae deletion strains, locus YPL240C, strain hsp82, stronger effect = lower value 0.987 | S. cerevisiae deletion strains, locus YPL241C, strain CIN2, stronger effect = lower value 0.989 | S. cerevisiae deletion strains, locus YPL256C, strain CLN2, stronger effect = lower value 0.973 | S. cerevisiae deletion strains, locus YPR119W, strain clb2, stronger effect = lower value 0.978 | S. cerevisiae deletion strains, locus YPR141C, strain kar3, stronger effect = lower value 0.975 | S. cerevisiae deletion strains, locus YPR163C, strain tif3, stronger effect = lower value 0.993 | S. cerevisiae deletion strains, locus YPR167C, strain met16, stronger effect = lower value 0.986 | S. cerevisiae deletion strains, strain wtn01, stronger effect = lower value 0.997 | S. cerevisiae strains, strain wild type, stronger effect = lower value 0.984

Reference: PubChem BioAssay AID1159580 (chemical genetic matrix, 2015)
